Reference: the supplement of paper PMC8728848
The full list was thinned out, with the strongest signals kept by preference.

Key:
Assay in all cases: glycan array binding signal (z-score within array); higher = stronger binding
Conditions in all cases: glycan notation: IUPAC condensed, linker removed
[1] = biological target: Fuc(a1-2)Gal(b1-3)GlcNAc(b1-3)[Neu5Ac(a2-6)Gal(b1-4)GlcNAc(b1-6)]Gal(b1-4)Glc
Procedure, shortened: (§1)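 The binding signal is a Z-score computed within each array and averaged over linkers. Arrays of the same protein sequence at different concentrations or buffers were also averaged together. Data originate from 3228 arrays in the Consortium for Functional Glycomics database, kept only where the protein sequence was available.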

[2] = biological target: Fuc(a1-2)Gal(b1-3)[Fuc(a1-4)]GlcNAc(b1-2)Man(a1-3)[Fuc(a1-2)Gal(b1-3)[Fuc(a1-4)]GlcNAc(b1-2)Man(a1-6)]Man(b1-4)GlcNAc(b1-4)[Fuc(a1-6)]GlcNAc(b1-4)[Fuc(a1-6)]GlcNAc
Procedure, shortened: as §1

[3] = biological target: Fuc(a1-2)[Gal(a1-3)]Gal(b1-3)GlcNAc(b1-2)Man(a1-3)[Fuc(a1-2)[Gal(a1-3)]Gal(b1-3)GlcNAc(b1-2)Man(a1-6)]Man(b1-4)GlcNAc(b1-4)GlcNAc
Procedure, shortened: as §1

[4] = biological target: Fuc(a1-2)[Gal(a1-3)]Gal(b1-4)GlcNAc
Procedure, shortened: as §1

[5] = biological target: Fuc(a1-2)[Gal(a1-3)]Gal(b1-4)GlcNAc(b1-2)Man(a1-3)[Fuc(a1-2)[Gal(a1-3)]Gal(b1-4)GlcNAc(b1-2)Man(a1-6)]Man(b1-4)GlcNAc(b1-4)GlcNAc
Procedure, shortened: as §1

[6] = biological target: Fuc(a1-2)[Gal(a1-3)]Gal(b1-4)GlcNAc(b1-3)GalNAc
Procedure, shortened: as §1

[7] = biological target: Fuc(a1-2)[Gal(a1-3)]Gal(b1-4)[Fuc(a1-3)]GlcNAc
Procedure, shortened: as §1

[8] = biological target: Fuc(a1-2)[GalNAc(a1-3)]Gal(b1-3)GalNAc(a1-3)[Fuc(a1-2)]Gal(b1-4)GlcNAc
Procedure, shortened: as §1

[9] = biological target: Fuc(a1-2)[GalNAc(a1-3)]Gal(b1-3)GalNAc(b1-3)Gal(a1-4)Gal(b1-4)Glc
Procedure, shortened: as §1

[10] = biological target: Fuc(a1-2)[GalNAc(a1-3)]Gal(b1-4)GlcNAc(b1-3)Gal(b1-4)GlcNAc(b1-3)Gal(b1-4)GlcNAc
Procedure, shortened: as §1

[11] = biological target: Fuc(a1-2)[GalNAc(a1-3)]Gal(b1-4)GlcNAc(b1-6)GalNAc
Procedure, shortened: as §1

[12] = biological target: Fuc(a1-3)[Gal(b1-4)]GlcNAc(b1-2)Man
Procedure, shortened: as §1

[13] = biological target: Fuc(a1-3)[Gal3S(b1-4)]GlcNAc6S
Procedure, shortened: as §1

Gal(a1-3)Gal(b1-4)Glc = biological target: Gal(a1-3)Gal(b1-4)Glc
Procedure, shortened: as §1

Gal(a1-4)Gal(b1-4)Glc = biological target: Gal(a1-4)Gal(b1-4)Glc
Procedure, shortened: as §1

[14] = biological target: Gal(b1-3)GlcNAc(a1-6)Gal(b1-4)GlcNAc
Procedure, shortened: as §1

[15] = biological target: Gal(b1-3)GlcNAc(b1-2)Man(a1-3)[Gal(b1-3)GlcNAc(b1-2)Man(a1-6)]Man(b1-4)GlcNAc(b1-4)[Fuc(a1-6)]GlcNAc
Procedure, shortened: as §1

[16] = biological target: Gal(b1-4)GlcNAc(b1-2)Man(a1-3)[Gal(b1-4)GlcNAc(b1-2)Man(a1-6)][GlcNAc(b1-4)]Man(b1-4)GlcNAc(b1-4)[Fuc(a1-6)]GlcNAc
Procedure, shortened: as §1

[17] = biological target: Gal(b1-4)GlcNAc(b1-2)Man(a1-6)Man(b1-4)GlcNAc(b1-4)GlcNAc
Procedure, shortened: as §1

[18] = biological target: Gal(b1-4)GlcNAc(b1-3)Gal(b1-4)GlcNAc
Procedure, shortened: as §1

[19] = biological target: Gal(b1-4)GlcNAc(b1-3)Gal(b1-4)GlcNAc(b1-3)Gal(b1-4)GlcNAc(b1-2)Man(a1-3)[Gal(b1-4)GlcNAc(b1-3)Gal(b1-4)GlcNAc(b1-3)Gal(b1-4)GlcNAc(b1-2)Man(a1-6)]Man(b1-4)GlcNAc(b1-4)GlcNAc
Procedure, shortened: as §1

[20] = biological target: Gal(b1-4)GlcNAc(b1-3)Gal(b1-4)GlcNAc(b1-3)Gal(b1-4)GlcNAc(b1-3)Gal(b1-4)GlcNAc(b1-3)Gal(b1-4)GlcNAc(b1-2)[Gal(b1-4)GlcNAc(b1-3)Gal(b1-4)GlcNAc(b1-3)Gal(b1-4)GlcNAc(b1-3)Gal(b1-4)GlcNAc(b1-3)Gal(b1-4)GlcNAc(b1-6)]Man(a1-6)[Gal(b1-4)GlcNAc(b1-3)Gal(b1-4)GlcNAc(b1-3)Gal(b1-4)GlcNAc(b1-3)Gal(b1-4)GlcNAc(b1-3)Gal(b1-4)GlcNAc(b1-2)Man(a1-3)]Man(b1-4)GlcNAc(b1-4)[Fuc(a1-6)]GlcNAc
Procedure, shortened: as §1

[21] = biological target: Gal(b1-4)GlcNAc(b1-6)GalNAc
Procedure, shortened: as §1

Gal3S4S(b1-4)GlcNAc = biological target: Gal3S4S(b1-4)GlcNAc
Procedure, shortened: as §1

[22] = biological target: GalNAc(a1-3)GalNAc(b1-3)Gal(a1-4)Gal(b1-4)GlcNAc
Procedure, shortened: as §1

[23] = biological target: GalNAc(b1-3)Gal(a1-4)Gal(b1-4)GlcNAc
Procedure, shortened: as §1

GalNAc(b1-4)GlcNAc = biological target: GalNAc(b1-4)GlcNAc
Procedure, shortened: as §1

[24] = biological target: GalNAc(b1-4)GlcNAc(b1-2)Man
Procedure, shortened: as §1

[25] = biological target: GalNAc(b1-4)GlcNAc(b1-3)GalNAc(b1-4)GlcNAc
Procedure, shortened: as §1

GalNAc(b1-4)GlcNAc6S = biological target: GalNAc(b1-4)GlcNAc6S
Procedure, shortened: as §1

GlcA(b1-6)Gal = biological target: GlcA(b1-6)Gal
Procedure, shortened: as §1

[26] = biological target: GlcNAc(a1-4)Gal(b1-4)GalNAc
Procedure, shortened: as §1

[27] = biological target: GlcNAc(a1-4)Gal(b1-4)GlcNAc(b1-3)Gal(b1-4)GlcNAc
Procedure, shortened: as §1

[28] = biological target: GlcNAc(b1-2)Gal(b1-3)GalNAc
Procedure, shortened: as §1

[29] = biological target: GlcNAc(b1-2)[GlcNAc(b1-6)]Man(a1-6)[GlcNAc(b1-2)Man(a1-3)]Man(b1-4)GlcNAc(b1-4)GlcNAc
Procedure, shortened: as §1

[30] = biological target: GlcNAc(b1-2)[GlcNAc(b1-6)]Man(a1-6)[GlcNAc(b1-2)Man(a1-3)]Man(b1-4)GlcNAc(b1-4)[Fuc(a1-6)]GlcNAc
Procedure, shortened: as §1

[31] = biological target: GlcNAc(b1-3)Gal(b1-4)GlcNAc
Procedure, shortened: as §1

[32] = biological target: GlcNAc(b1-3)Gal(b1-4)GlcNAc(b1-6)[Gal(b1-3)]GalNAc
Procedure, shortened: as §1

GlcNAc(b1-4)GlcNAc = biological target: GlcNAc(b1-4)GlcNAc
Procedure, shortened: as §1

[33] = biological target: Neu5Ac(a2-3)Gal(b1-3)GlcNAc
Procedure, shortened: as §1

[34] = biological target: Neu5Ac(a2-3)Gal(b1-3)[GlcNAc(b1-6)]GalNAc
Procedure, shortened: as §1

[35] = biological target: Neu5Ac(a2-3)Gal(b1-4)GlcNAc
Procedure, shortened: as §1

[36] = biological target: Neu5Ac(a2-3)Gal(b1-4)GlcNAc(b1-3)Gal(b1-4)GlcNAc(b1-2)Man(a1-3)[Neu5Ac(a2-3)Gal(b1-4)GlcNAc(b1-3)Gal(b1-4)GlcNAc(b1-2)Man(a1-6)]Man(b1-4)GlcNAc(b1-4)GlcNAc
Procedure, shortened: as §1

[37] = biological target: Neu5Ac(a2-3)Gal(b1-4)GlcNAc(b1-3)Gal(b1-4)GlcNAc(b1-3)Gal(b1-4)GlcNAc(b1-2)Man(a1-3)[Neu5Ac(a2-3)Gal(b1-4)GlcNAc(b1-3)Gal(b1-4)GlcNAc(b1-3)Gal(b1-4)GlcNAc(b1-2)Man(a1-6)]GalNAc
Procedure, shortened: as §1

[38] = biological target: Neu5Ac(a2-3)Gal(b1-4)[Fuc(a1-3)]GlcNAc(b1-6)[Neu5Ac(a2-3)Gal(b1-3)]GalNAc
Procedure, shortened: as §1

[39] = biological target: Neu5Ac(a2-6)Gal(b1-4)GlcNAc
Procedure, shortened: as §1

[40] = biological target: Neu5Ac(a2-6)Gal(b1-4)GlcNAc(b1-2)Man(a1-3)[Neu5Ac(a2-3)Gal(b1-4)GlcNAc(b1-2)Man(a1-6)]Man(b1-4)GlcNAc(b1-4)GlcNAc
Procedure, shortened: as §1

[41] = biological target: Neu5Ac(a2-6)Gal(b1-4)GlcNAc(b1-3)Gal(b1-3)GlcNAc
Procedure, shortened: as §1

[42] = biological target: Neu5Ac(a2-6)GlcNAc(b1-4)GlcNAc(b1-4)GlcNAc
Procedure, shortened: as §1

[43] = biological target: Neu5Ac(a2-8)Neu5Ac(a2-3)[GalNAc(b1-4)]Gal(b1-4)Glc
Procedure, shortened: as §1

B1: SJA (Sophora japonica) (protein)
chain: FLGLFNSGGYSSSYQIVAVEFDTYINEWDPKTRHIGIDINSINSTKTVTWGWENGEVAIVLISYKAATETLTVSLTYPSSQTSYILSAAVDLKSILPEWVRIGF
[1]
  glycan array binding signal (z-score): -0.155
[2]
  glycan array binding signal (z-score): -0.175
[3]
  glycan array binding signal (z-score): 4.34
[4]
  glycan array binding signal (z-score): 2.19
[5]
  glycan array binding signal (z-score): 4.98
[6]
  glycan array binding signal (z-score): 0.012
[7]
  glycan array binding signal (z-score): 6.46
[8]
  glycan array binding signal (z-score): -0.406
[9]
  glycan array binding signal (z-score): -0.202
[10]
  glycan array binding signal (z-score): 0.248
[11]
  glycan array binding signal (z-score): -0.199
[12]
  glycan array binding signal (z-score): -0.248
[13]
  glycan array binding signal (z-score): -0.061
Gal(a1-3)Gal(b1-4)Glc
  glycan array binding signal (z-score): -0.143
Gal(a1-4)Gal(b1-4)Glc
  glycan array binding signal (z-score): -0.134
[14]
  glycan array binding signal (z-score): -0.076
[15]
  glycan array binding signal (z-score): -0.007
[16]
  glycan array binding signal (z-score): -0.337
[17]
  glycan array binding signal (z-score): -0.334
[18]
  glycan array binding signal (z-score): -0.148
[19]
  glycan array binding signal (z-score): 2.39
[20]
  glycan array binding signal (z-score): 2.24
[21]
  glycan array binding signal (z-score): -0.118
Gal3S4S(b1-4)GlcNAc
  glycan array binding signal (z-score): -0.23
[22]
  glycan array binding signal (z-score): -0.341
[23]
  glycan array binding signal (z-score): -0.186
GalNAc(b1-4)GlcNAc
  glycan array binding signal (z-score): 3.38
[24]
  glycan array binding signal (z-score): 2.46
[25]
  glycan array binding signal (z-score): 8.25
GalNAc(b1-4)GlcNAc6S
  glycan array binding signal (z-score): 3.05
GlcA(b1-6)Gal
  glycan array binding signal (z-score): -0.111
[26]
  glycan array binding signal (z-score): -0.15
[27]
  glycan array binding signal (z-score): -0.229
[28]
  glycan array binding signal (z-score): -0.192
[29]
  glycan array binding signal (z-score): -0.255
[30]
  glycan array binding signal (z-score): -0.375
[31]
  glycan array binding signal (z-score): -0.101
[32]
  glycan array binding signal (z-score): -0.24
GlcNAc(b1-4)GlcNAc
  glycan array binding signal (z-score): -0.142
[33]
  glycan array binding signal (z-score): -0.139
[34]
  glycan array binding signal (z-score): -0.156
[35]
  glycan array binding signal (z-score): -0.241
[36]
  glycan array binding signal (z-score): 0.783
[37]
  glycan array binding signal (z-score): 3.51
[38]
  glycan array binding signal (z-score): -0.056
[39]
  glycan array binding signal (z-score): -0.22
[40]
  glycan array binding signal (z-score): -0.178
[41]
  glycan array binding signal (z-score): -0.207
[42]
  glycan array binding signal (z-score): -0.288
[43]
  glycan array binding signal (z-score): -0.232
